# Source: publication PMC5540273 (PLoS ONE, 2017)
# Key:
# Conditions in all cases: concentration: 1 μM, replicates: in singlicate; n = 1
# CAMK1 = tested on: CAMK1
# CAMK2A = tested on: CAMK2A
# CAMK2B = tested on: CAMK2B
# CAMK2D = tested on: CAMK2D
# CAMK2G = tested on: CAMK2G
# CAMK4 = tested on: CAMK4
# CAMKK1 = tested on: CAMKK1
# CAMKK2 = tested on: CAMKK2
# CASK = tested on: CASK
# CDC2L1 = tested on: T1, CDC2L1
# T1 construct: gene CDK11B
# CDC2L2 = tested on: CDC2L2
# CDC2L5 = tested on: T2, CDC2L5
# T2 construct: gene CDK13
# CDK11 = tested on: T3, CDK11
# T3 construct: gene CDK19
# CDK2 = tested on: CDK2
# CDK3 = tested on: CDK3
# CDK4-cyclinD1 = tested on: CDK4-cyclinD1
# CDK4-cyclinD3 = tested on: CDK4-cyclinD3
# CDK4 = tested on: CDK4
# CDK5 = tested on: CDK5
# CDK7 = tested on: CDK7
# 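Also: KINOMEscan kinase panel screen.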
Structure (SMILES),%Inh (CAMK1) [%],%Inh (CAMK2A) [%],%Inh (CAMK2B) [%],%Inh (CAMK2D) [%],%Inh (CAMK2G) [%],%Inh (CAMK4) [%],%Inh (CAMKK1) [%],%Inh (CAMKK2) [%],%Inh (CASK) [%],%Inh (CDC2L1) [%],%Inh (CDC2L2) [%],%Inh (CDC2L5) [%],%Inh (CDK11) [%],%Inh (CDK2) [%],%Inh (CDK3) [%],%Inh (CDK4-cyclinD1) [%],%Inh (CDK4-cyclinD3) [%],%Inh (CDK4) [%],%Inh (CDK5) [%],%Inh (CDK7) [%]
Cc1ccc(C(=O)N2CC[C@@H](O)C2)cc1-n1c(C)cc(OCc2ccc(F)cc2F)c(Br)c1=O,0,0,0,0,0,0,0,0,0,0,0,0,0,0,0,0,0,0,0,0
CC(=O)N1CCN(c2ccc(Nc3nccc(-c4sc(C(C)C)nc4-c4cccc(NS(=O)(=O)c5cccc(Cl)c5)c4)n3)cn2)CC1 [GSK1660437],34,0,0,0,0,0,0,0,0,0,0,21,0,97.1,98.6,79,4,76,100,59
COc1cc(Nc2nccc(-c3c(-c4cccc(NC(=O)c5c(F)cccc5F)c4)nn4ccccc34)n2)cc(OC)c1OC [GSK323521],31,3,0,35,40,30,40,38,5,0,14,0,96.9,20,21,0,0,7,28,0
CC(=O)Nc1nc2cnc(Nc3cc(NC(=O)c4cccc(C5(C#N)CC5)c4Cl)ccc3C)nc2s1,35,13,0,0,10,0,14,12,0,43,33,17,23,0,0,0,0,0,0,0
Cc1ccc(S(=O)(=O)Nc2ccc(Nc3nccc(Nc4cccc5[nH]ncc45)n3)cc2)cc1 [GSK581271],24,0,0,4,8,0,0,9,45,0,0,0,0,21,17,0,0,15,0,0
Nc1ncnc2c1nc(-c1ccccc1)n2-c1ccccc1 [SKF-97293],13,3,1,18,4,0,0,6,17,0,5,48,7,12,13,21,0,21,3,41
COc1cc(Nc2nccc(N3CCC(NC(=O)Nc4cccc(C(C)=O)c4)C3)n2)cc(OC)c1OC (stereo not shown) [GSK1379753],42,0,0,0,0,0,0,4,0,0,14,0,16,0,11,0,0,0,0,0
COc1cc2c(cc1OCCN1CCNCC1)ncc1c3ccc(C#N)cc3[nH]c21,10,96.8,86,88,79,0,80,64,25,14,0,8,24,0,17,31,0,6,3,99.7
Cn1cc(-c2[nH]c3cc(NC(=O)[C@H](N)C4CCCCC4)cc4c3c2C=NNC4=O)cn1,49,68,15,76,73,0,60,56,6,2,6,0,15,8,0,0,0,0,11,41
O=C(Nc1n[nH]c2nc(-c3ccc(O)cc3)ccc12)C1CC1 [SB-710363],0,19,19,5,0,0,8,17,31,0,0,69,0,75,84,83,78,0,0,41
CCn1c(-c2nonc2N)nc2c(C#CC(C)(C)O)ncc(OCCCCN)c21.O=C(O)C(F)(F)F.O=C(O)C(F)(F)F [GSK507274],31,0,0,4,19,50,0,0,19,0,0,0,0,3,16,0,0,0,0,0
Cn1cc(-c2ccc3c(c2)CCN3C(=O)Cc2cccc(F)c2)c2c(N)ncnc21 [GSK2603358],79,0,0,16,34,0,26,29,17,0,21,0,96.7,0,7,2,0,17,0,0
Cc1cccc(NC(=O)Nc2ccc(Oc3ncnc4ccn(C)c34)cc2)c1,0,0,0,0,0,0,0,0,0,0,0,0,77,0,2,0,0,0,15,0
Cl.c1ccc(-c2ccc3c(Nc4ccc5[nH]ccc5c4)ccnc3c2)nc1 [GW440138],0,0,0,7,18,0,3,12,0,0,7,0,4,0,0,27,0,35,0,0
O=C(Nc1cccc(-c2nn3ccccc3c2-c2ccnc(Nc3cccc(C(F)(F)F)c3)n2)c1)c1c(F)cccc1F [GSK292658],4,0,0,5,0,0,16,3,0,0,0,99.3,0,0,1,0,0,0,0,6
COc1ccc(Nc2nccc(N3CCC(NC(=O)Nc4cccc(OC)c4)C3)n2)cc1 (stereo not shown) [GSK1379742],0,0,0,2,9,4,5,4,13,0,0,0,56,0,27,0,0,13,0,0
Cl.Cl.NCC(NC(=O)c1cc(-c2ccccc2)c(-c2ccnc3[nH]ccc23)s1)c1ccccc1 (stereo not shown) [GSK1321561],4,0,0,5,0,0,15,10,13,0,11,0,8,0,8,0,0,27,0,0
